According to PubChem BioAssay AID1458 (National Center for Advancing Translational Sciences (NCATS), 2008):
The campaign covered roughly 210,000 compounds. About 5,900 (2.8%) were called active. Inconclusive results (about 5%) are left out. Calls come from the whole dose curve; as a rule, active = well fitted activation curve with a large enough effect; inconclusive = small, poorly fitted or top-dose-only effect; inactive = no such curve, though single readings can be large or run the other way. The list comes from a sample in which actives are over-represented; it also holds similar structures and randomly drawn compounds.

Test: qHTS Assay for Enhancers of SMN2 Splice Variant Expression; note: nearly all actives have a fitted effect of over 55% in size; for activity change, positive = activation: % of control where 0% means no effect
Details: HEK293 SMN2-luciferase splicing reporter, luminescence, 30-36 h; series mostly up to 46.1 µM; activity change, positive = activation: at the top concentration
Method in brief: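 qHTS luciferase splicing reporter: luminescence rises when SMN2 exon 7 is included in transfected HEK293 cells. Compound exposure lasted 30-36 h at 37C, with 4.5 mM final sodium butyrate as control, followed by a ONE-Glo read.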
Potency is the fitted concentration of half-maximal effect.

Row | Structure (SMILES) | activity change, positive = activation | Potency
1 | COC(=O)CSc1nccc(-c2cccs2)n1 | -2.36% (inactive) | 
2 | Cc1cccc(NC(=O)CSc2nnc(CNC(=O)c3cccc(C)c3)n2-c2ccccc2)c1 | -32.5% (inactive) | 
3 | COc1ccc(OC)c(/C=C/C(=O)OCC(=O)Nc2ccc3c(c2)OCCO3)c1 | -0.868% (inactive) | 
4 | COc1ccccc1-c1cc2nc(C)c(CCC(=O)O)c(C)n2n1 | -22% (inactive) | 
5 | Cc1cnc(NC(=O)CSc2c(Cl)cccc2Cl)s1 | -24.3% (inactive) | 
6 | COc1cccc(CNC(=O)C(NS(=O)(=O)c2ccc3nc(C)sc3c2)C(C)C)c1 (stereo unspecified) | -7.88% (inactive) | 
7 | CCOc1cccc(C(=O)Nc2cccnc2)c1 | 7.59% (inactive) | 
8 | CC(C)c1ccc(NC(=O)NC2CCCCC2)cc1 |  | 11.2 µM (active)
9 | COc1ccc(C)cc1Nc1nc(-c2c(C)[nH]c3ccccc23)cs1 | 14% (inactive) | 
10 | CCc1c(C)sc(NC(=O)/C=C/c2ccc3c(c2)OCO3)c1C(=O)OC | -23.9% (inactive) | 
11 | O=C(CCc1ccccc1)Nc1cccc(-c2nnc(-c3ccco3)o2)c1 |  | 12.6 µM (active)
12 | COc1ccccc1NC(=O)c1oc2ccccc2c1NC(=O)C(C)C | -16.2% (inactive) | 
13 | Cc1cc(C)nc(N2CCC(C(=O)Nc3ccc4c(c3)OCCO4)CC2)n1 | -10% (inactive) | 
14 | Oc1ccccc1N1CCN(C(=S)NCc2ccccc2)CC1 | -7.35% (inactive) | 
15 | CCn1cc(C(=O)N(C)Cc2ccccc2)c(=O)c2cc(S(=O)(=O)N3CCCCCC3)ccc21 | -2.11% (inactive) | 
16 | O=C(Nc1ccc(S(=O)(=O)N2CCCCC2)cc1)c1cnccn1 | -45.6% (inactive) | 
17 | c1ccc(CN=C2Nc3ccccc3CS2)nc1 |  | 12.6 µM (active)
18 | NS(=O)(=O)c1ccc(Nc2nc(-c3ccccc3)cs2)cc1 | -10.2% (inactive) | 
19 | S=C(c1ccc(-c2ccccc2)o1)N1CCCCC1 |  | 12.6 µM (active)
20 | Cc1ccc(-c2nc3ccccn3c2Nc2c(C)cccc2C)o1 | -0.98% (inactive) | 
21 | COc1ccc(-c2nnco2)cc1OC | -2.06% (inactive) | 
22 | CCc1nnc(NC(=O)c2c(O)c3c([nH]c2=O)CCCC3)s1 |  | 14.1 µM (active)

Row | Structure (SMILES) | activity change, positive = activation | Potency
23 | Cc1ccnc(N2CCCC(C(=O)Nc3cc(F)ccc3C)C2)n1 (stereo unspecified) | -27.5% (inactive) | 
24 | COc1ccc(N2CCN(C(=O)C3CCCN(C(=O)c4cc5sccc5n4C)C3)CC2)cc1 (stereo unspecified) | -34.1% (inactive) | 
25 | COc1cccc(C(=O)Nc2ccc(N3CCCC3)cc2)c1 |  | 8.91 µM (active)
26 | C=C(C)CSc1nnc(-c2ccc(C)cc2)n1N |  | 8.91 µM (active)
27 | O=C(CSc1nnc(-c2ccco2)n1Cc1ccccc1)NC(=O)NCc1ccco1 | -11% (inactive) | 
28 | O=C(Nc1cc(C(F)(F)F)ccc1Cl)c1cc2nc(-c3ccc4c(c3)OCO4)cc(C(F)(F)F)n2n1 | -0.044% (inactive) | 
29 | COc1ccc(CCNC(=O)CCCCn2c(=O)c3ccccc3n(Cc3ccccc3)c2=O)cc1OC | 3.78% (inactive) | 
30 | O=C(Nc1ccc2oc(-c3ccc(O)c(Br)c3)nc2c1)c1cc2ccccc2o1 | 1.87% (inactive) | 
31 | c1ccc2sc(NN=C3CCCC3)nc2c1 |  | 3.16 µM (active)
32 | CCCCC(CC)CNC(=O)C1CCN(S(=O)(=O)c2cccc3nsnc23)CC1 (stereo unspecified) | 2.83% (inactive) | 
33 | C/C(Nc1ccc2oc(=O)ccc2c1)=C1/C(=O)CC2[C@@H]1C2(C)C (stereo partly specified) | -1.26% (inactive) | 
34 | Cn1nnc2cc(C(=O)NCCC3=CCCCC3)ccc21 |  | 11.2 µM (active)
35 | CCCN1CCN(CCCNC(=O)Cn2nc(CC)n3c(cc4occc43)c2=O)CC1 | -2.11% (inactive) | 
36 | CCCCN(CC)C(=O)c1c[nH]c2ccc(S(=O)(=O)Nc3cccc(OC)c3)cc2c1=O | 1.17% (inactive) | 
37 | CCS(=O)(=O)n1nc(-c2ccccc2)nc1SCc1ccccc1 |  | 22.4 µM (active)
38 | Nc1nnc(SCC(=O)Nc2ccc3nc(SCC(=O)Nc4ccccc4)sc3c2)s1 | -3.96% (inactive) | 
39 | COc1ccc(-c2noc(-c3cccc(OC)c3OC)n2)cc1OC |  | 12.6 µM (active)
40 | Brc1ccc2c(c1)NC(c1cccnc1)=NC(c1ccccc1)=N2 | 26.1% (inactive) | 
41 | c1ccc(CSc2nnc(-c3ccco3)n2Cc2ccccc2)cc1 |  | 22.4 µM (active)
42 | COC(=O)c1ccc(CSc2ccc3nnc(-c4ccccc4)n3n2)o1 | 23.6% (inactive) | 
43 | CCCSc1ncc(Cl)c(C(=O)Nc2sc3c(c2C(=O)NCCOC)CCCC3)n1 | -0.192% (inactive) | 
44 | COc1ccc(-n2c(=O)c3sc4ccccc4c3n(CC(=O)Nc3cccc(C)c3)c2=O)cc1 | 13.3% (inactive) | 

Row | Structure (SMILES) | activity change, positive = activation | Potency
45 | COc1ccc2c(c1)c(=O)c(C(=O)c1ccccc1)cn2CC(=O)Nc1ccc2c(c1)OCCO2 | -7.16% (inactive) | 
46 | O=C(C1CC1)N1CCc2cc(Br)cc(S(=O)(=O)N3CCN(c4ccccc4F)CC3)c21 | -0.303% (inactive) | 
47 | Cc1cccc(-c2nnc(SCC(=O)N3CCCc4ccccc43)o2)c1 | -8.01% (inactive) | 
48 | COc1cc(NS(=O)(=O)c2cccs2)cc(OC)c1 | 3.39% (inactive) | 
49 | O=C1CC(c2nnc(Cc3ccc(Cl)cc3)o2)CN1c1ccccc1 (stereo unspecified) | 10.3% (inactive) | 
50 | O=C(Nc1cccc(-c2nc3ncccc3o2)c1)c1ccco1 | -8.65% (inactive) | 
51 | COc1ccc(/C=C/C(=O)Nc2ccc3c(c2)OCCO3)cc1OC | -4.17% (inactive) | 
52 | COc1ccc(C(=O)CSc2nnc(COc3ccccc3)n2Cc2ccco2)cc1 | -25.5% (inactive) | 
53 | O=C(Nc1ccc2c(c1)OCO2)c1ccc(N2C(=O)c3ccccc3C2=O)cc1 | -0.0472% (inactive) | 
54 | COc1ccc(C2=NC3(CCCCC3)N(CC(=O)Nc3ccc(C(C)C)cc3)C2=O)cc1 | 2.69% (inactive) | 
55 | CSc1ccc(NC(=O)Cn2nnnc2-c2ccccc2F)cc1 | -1.68% (inactive) | 
56 | COc1ccccc1-c1nnc(C2CCN(C(=O)c3ccc(Cl)cc3)CC2)o1 | -12.1% (inactive) | 
57 | O=C(Nc1nnc(C2CC2)s1)c1ccccn1 |  | 2.82 µM (active)
58 | COc1ccc2[nH]cc(CCNc3ncnc4ccc(-c5ccccc5CN(C)C)cc34)c2c1 | -14.1% (inactive) | 
59 | O=C(C1CCCN(S(=O)(=O)c2cccc3nonc23)C1)N1CCN(c2ccccc2F)CC1 (stereo unspecified) | -5.02% (inactive) | 
60 | Cc1cccc(C)c1OC(=O)CSc1nnc(-c2ccccc2)o1 | -14.4% (inactive) | 
61 | O=C(CSc1nnc(CNC(=O)c2ccccc2)n1-c1ccc(F)cc1)Nc1ccccc1F | -1.11% (inactive) | 
62 | Cc1ccc(NC(=S)Nc2ncccc2C)c(C)c1 |  | 12.6 µM (active)
63 | Cc1cc(=O)oc(C)c1C(=O)N1CCCCC1 | -19% (inactive) | 
64 | Cc1ccc(-n2c(=O)c3cccnc3n2CC(=O)NCc2ccc(F)cc2)cc1C | -1.87% (inactive) | 
65 | CCCNC(=O)C(CC)n1nc(CC)n2c(cc3oc(C)cc32)c1=O (stereo unspecified) | -16.5% (inactive) | 
66 | Cc1cc(C)c2oc(C(=O)Nc3c(C(=O)Nc4ccccc4)oc4ccccc34)cc(=O)c2c1 | -0.706% (inactive) | 

Row | Structure (SMILES) | activity change, positive = activation | Potency
67 | CCCn1c(=N)n(CC(O)COc2ccccc2OC)c2ccccc21 (stereo unspecified) | -15.6% (inactive) | 
68 | COC(=O)c1c(NC(=O)c2cc(=O)c3c(C)cc(C)cc3o2)sc2c1CCCC2 | 8.45% (inactive) | 
69 | COc1cccc(OC)c1C(=O)Nc1ccc(N2CCCCC2)cc1 | -25.4% (inactive) | 
70 | CCc1nn(CC(=O)N2CCN(c3ccc(Cl)cc3)CC2)c(=O)c2cc3occc3n12 | -8.33% (inactive) | 
71 | NC(=O)Cc1nc2scc(-c3ccc(Cl)cc3)c2c(=O)[nH]1 | -24.1% (inactive) | 
72 | Cc1ccc(C)n1-c1nnc(N2CCC(C(=O)NCc3ccc(F)cc3)CC2)s1 | -5.38% (inactive) | 
73 | CC1=C(C(=O)OCC(C)C)C(c2ccc(OCc3ccccc3)cc2)N2C(=O)CCSC2=N1 (stereo unspecified) | -4.32% (inactive) | 
74 | CCCCOc1ccc(C(=O)N2CC(=O)Nc3ccc(Br)cc3C2c2ccc(F)cc2)cc1 (stereo unspecified) | -19% (inactive) | 
75 | N#Cc1ccc(OCc2nnc(-c3ccc([N+](=O)[O-])cc3)o2)cc1 | 7.74% (inactive) | 
76 | O=C(c1cn(-c2ccccc2)nc1-c1cccnc1)N1CCCCC1 | -3.31% (inactive) | 
77 | CCOC(=O)c1cc2c(=O)n3ccccc3nc2n(CC2CCCO2)c1=NC(=O)c1ccccc1F (stereo unspecified) | 10.2% (inactive) | 
78 | COC(=O)c1ccc(Cc2ccccc2)o1 | 24.2% (inactive) | 
79 | Cc1ccc(NC(=O)c2csc3c2CCCC3)cc1 |  | 4.47 µM (active)
80 | CCOc1ccc(Nc2c(S(=O)(=O)c3ccccc3)cnc3ccccc23)cc1 | -35.9% (inactive) | 
81 | CCN(CC)S(=O)(=O)c1ccc2c(c1)c(=O)c(C(=O)N1CCN(c3cccc(Cl)c3)CC1)cn2C | -7.2% (inactive) | 
82 | C=CCN(c1ccc(C(=O)Nc2cc(C)cc(C)c2)cc1)S(C)(=O)=O | -19.8% (inactive) | 
83 | Cc1cccc(Cn2c(SCc3ccc(C(=O)N4CCC(C)CC4)cc3)nc3ccncc32)c1 | -22% (inactive) | 
84 | Cn1c(=NC(=O)c2cnccn2)sc2ccccc21 |  | 12.6 µM (active)
85 | COc1ccc(-c2nc(CN3CCC(C(=O)NCCN(CC(C)C)CC(C)C)CC3)c(C)o2)cc1OC | 28.4% (inactive) | 
86 | Cc1nn(CCOc2ccccc2)c(=O)n1-c1ccccc1F |  | 17.8 µM (active)
87 | CCS(=O)(=O)c1ccc2oc(SCC(=O)N3c4ccccc4CC3C)nc2c1 (stereo unspecified) | -17.6% (inactive) | 
88 | O=C(NCCC1=CCCCC1)c1ccc(Cl)c([N+](=O)[O-])c1 | 9.41% (inactive) | 

Row | Structure (SMILES) | activity change, positive = activation | Potency
89 | CCOC(=O)c1ccc(-c2ccc(C(=O)Nc3cccnc3)o2)cc1 |  | 6.31 µM (active)
90 | COc1ccc(NC(=O)CSc2nc(C)cs2)cc1 | 9.16% (inactive) | 
91 | CCOC(=O)c1ccc(N2C(=O)c3[nH]nc(-c4ccccc4)c3C2c2ccc(C(C)C)cc2)cc1 (stereo unspecified) | -15.6% (inactive) | 
92 | Cc1ccc(Nc2nnc(SCc3ccccc3)s2)cc1 |  | 14.1 µM (active)
93 | COc1ccc(Cl)cc1NC(=O)c1sc2nc3c(cc2c1N)CN(C)CC3 | 9.66% (inactive) | 
94 | CSc1ncc(Cl)c(C(=O)Nc2ccc(S(=O)(=O)N3CCCC(C)C3)cc2)n1 (stereo unspecified) | -9.9% (inactive) | 
95 | Cc1ccc(S(=O)(=O)Nc2ccccc2CNc2c(C)n(C)n(-c3ccccc3)c2=O)cc1 | -10.8% (inactive) | 
96 | O=C(Nc1ccccc1)c1cc2ccccc2[nH]1 |  | 11.2 µM (active)
97 | COc1ccc(N(CC(=O)NCCc2ccc(Cl)cc2)S(=O)(=O)c2c(C)nn(C)c2C)cc1 | -15.5% (inactive) | 
98 | Brc1ccc(C2CC(c3ccccc3)=Nc3ccccc3N2)cc1 (stereo unspecified) |  | 11.2 µM (active)
99 | CCc1cccc(NC(=O)CSc2nccn2C)c1 | 16.9% (inactive) | 
100 | COC(=O)c1cn(CC(=O)NCc2cccs2)c2ccccc12 |  | 22.4 µM (active)
101 | CCCCOc1ccc(C(=O)NCc2ccco2)cc1 | -27% (inactive) | 
102 | CCC(C)[C@@H](N)C(=O)O (stereo partly specified) | 0.053% (inactive) | 
103 | O=C(c1ccco1)n1nc(-c2ccc(Cl)cc2)nc1NCc1ccccc1 | 9.32% (inactive) | 
104 | CCOC(=O)c1cc(NC(=O)c2ccc(F)cc2)c(=O)n2c1oc1ccccc12 | 6.19% (inactive) | 
105 | C/C=C(\C)C(=O)OC1C(OC(=O)C2(C)OC2C)c2cc3ccc(=O)oc3cc2OC1(C)C (stereo unspecified) | -5.48% (inactive) | 
106 | S=C(NCCc1ccccc1)N1CCCCC1 |  | 11.2 µM (active)
